High-throughput results: PubChem, National Center for Advancing Translational Sciences (NCATS)
An excerpt weighted towards active compounds, which were near 3.3% of everything screened.
GFP derepression: qHTS Assay for Epigenetic Modulators. Potency, µM (highest dose often 46.1 µM), for inactives: at the top dose GFP derepression (activation). mouse C127i GFP locus derepression, cytometry, 30 h. actives 0.09% (n = 68,000); further: % of control where 0% means no effect
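Derepression screen: silenced CMV-GFP reporter in murine C127i cells, 30 h compound incubation at 37 C, washed cells imaged by laser-scanning cytometer to enumerate GFP-expressing objects of 20 to 120 um.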
HBB splicing: qHTS Assay for Modulators of Hemoglobin Beta Chain Splicing. HBB splicing reporter cell assay, activation; EGFP reporter with mutant IVS2-654 intron; response scale: normalised to 500 nM splice-correcting PNA. Potency, µM (series often up to 46.1 µM), without a hit: at the top dose activation, hits mostly activators. actives 0.06% (n = 65,000); further: potency means the concentration at half of the fitted maximal effect; 0% is about no effect
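HeLa cells stably expressing EGFP interrupted by mutant beta-globin intron 2 (IVS2-654), 500/well in 2% FCS. Treated with compound for 2 days at 37C. Splicing correction scored as total well GFP intensity (488 nm excitation, 500-520 nm emission); 500 nM antisense PNA served as control.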
Luciferase inh: qHTS Assay for Inhibitors of Firefly Luciferase; actives 2.2% (n = 72,000); purified firefly luciferase, luminescence, 8 min; AID 411, 2009; Potency, µM (doses to about 57.1 µM), without a hit: at the top dose activity change, negative = inhibition, hits mostly inhibitors; further: potency means the concentration at half of the fitted maximal effect; on the % scale 0 is the no-effect control and ±100 the full control effect; nearly all actives have a fitted effect of over 40% in size
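Substrate buffer containing 10 uM ATP (pH 7.2 imidazole, Mg2+, KCl, detergent, BSA) is dispensed, compound pinned in, then luciferase/luciferin detector mix added. After 8 min at ambient temperature, light output is measured.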
GBA mod: Glucocerebrosidase | Lysosomal acid glucosylceramidase (Homo sapiens), P04062 | Potency, µM | purified enzyme, resorufin glucoside fluorescence (screen aimed at inhibitors), 20 min | actives 1.1% (n = 48,000); in the data active means potency below about 15 µM; inconclusive means mostly about 16 µM to 33 µM;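 further: potency means the concentration at half of the fitted maximal effect; the screen sought inhibitors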
Target sequence (P04062 whole entry, looked up): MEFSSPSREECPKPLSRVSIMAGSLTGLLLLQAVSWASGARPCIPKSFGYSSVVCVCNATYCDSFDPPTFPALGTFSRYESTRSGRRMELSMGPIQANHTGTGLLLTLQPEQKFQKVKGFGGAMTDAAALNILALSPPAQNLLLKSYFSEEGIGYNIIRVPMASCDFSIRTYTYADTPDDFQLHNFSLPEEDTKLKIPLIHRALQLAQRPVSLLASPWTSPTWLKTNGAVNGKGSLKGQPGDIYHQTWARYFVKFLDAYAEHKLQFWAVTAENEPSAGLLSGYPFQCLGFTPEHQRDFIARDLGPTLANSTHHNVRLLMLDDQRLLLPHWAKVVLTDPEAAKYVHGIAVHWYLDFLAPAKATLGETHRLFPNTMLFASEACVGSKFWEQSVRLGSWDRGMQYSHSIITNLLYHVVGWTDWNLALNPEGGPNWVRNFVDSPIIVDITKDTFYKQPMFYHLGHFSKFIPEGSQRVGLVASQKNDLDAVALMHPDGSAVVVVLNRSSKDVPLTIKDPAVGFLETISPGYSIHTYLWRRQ
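Wild-type enzyme at 0.2 nM final in 50mM citric acid/KH2PO4, 10mM sodium taurocholate, 0.01% tween-20, pH 5.9, with resorufin beta-D-glucopyranoside at 30 uM final. Compounds titrated, 20 min at RT, red fluorescence read; AC50 from titration.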
Ub-GFP proteasome: Ubiquitin-GFP Assay. Ubiquitin-GFP reporter cells, proteasome inhibition, GFP fluorescence; response scale: untreated = 0%, 10 µM MG-132 = 100%. 67,000 tested, under 10 active. Potency, µM (highest dose often 45.9 µM), for the others: at the highest dose activation (GFP accumulation), most hits filed as activators; active means well fitted activation curve with a large enough effect, not every such curve was filed as active; inconclusive means small, poorly fitted or top-dose-only effect, or another doubt; inactive means no such curve, though single readings can be large or run the other way; further: potency means the concentration at half of the fitted maximal effect
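U2OS cells stably expressing ubiquitin(G76V)-GFP, seeded overnight in 0.5% FBS medium, were exposed to compounds (qHTS, 46 uM to 2.9 nM) for 4 hr at 37 °C. GFP-positive cells were counted by laser cytometry (488 ex/515 em), normalized between basal and 10 uM MG-132.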
Bst PK mod: Pyruvate Kinase; purified pyruvate kinase, luminescence ATP production; ribose 5-phosphate activator present at AC10; actives 1.2% (n = 51,000); Potency, µM; in the data active means potency below about 11 µM; inconclusive means mostly about 12 µM to 25 µM;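 the screen sought inhibitors and activators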;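 further: potency means the concentration at half of the fitted maximal effect; scaled between full activation by ribose 5 phosphate and full inhibition by luteolin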
* marks the source's active call; other numbers are inactive results; i = inactive; u = inconclusive; x = no result given; [ ] = another dose, or the depositor's remark. Unless noted, the call rests on the fitted dose curve; in most records, active means well fitted curve in the direction sought with a large enough effect; inconclusive means small, poorly fitted or top-dose-only effect, or another doubt; inactive means no such curve, though single readings can be large; an effect the other way counts as inactive or inconclusive.

SMILES	GFP derepression	HBB splicing	Luciferase inh	GBA mod	Ub-GFP proteasome	Bst PK mod
O=C(CCCn1c(=S)[nH]c2cc3c(cc2c1=O)OCO3)N1CCN(c2ccccc2F)CC1	0%	1%[0.369 µM]	2%	x	-1%	>57
CN1CCC[C@@H]1c1cccnc1.O=C(O)c1ccccc1O.O=C([OH2+])c1ccccc1O.O=C([OH2+])c1ccccc1O.O=C([OH2+])c1ccccc1O.[Cu]	4%[9.22 µM]	4%[9.22 µM]	1%[11.4 µM]	x	3%[9.17 µM]	x
O=C1C(C=NCCCN2CCOCC2)=C(O)c2ccccc21	-2%	0%	-2%	x	-10%	x
Cc1ccc2nc(N3CCN(C)CC3)c(C#N)cc2c1	0%	x	-2%	>77	0%	>57
CCCCn1c2nc3ccccc3nc2c2c(=O)n(CCC)cnc21	-5%	-1%[0.369 µM]	-1%	5*	x	>57
COC(=O)c1c(C)[nH]c(C(=O)COC(=O)Cc2ccc3c(c2)OCCO3)c1C	-2%	-2%	-2%	15*	1%	>57
Cc1ccnc(NC(=O)Nc2cccc(F)c2)c1	-1%	x	3.2µM*	>77	0%	i
Cc1ncsc1C(=O)Nc1nc2c(s1)CCCC2	1%	x	20µM*	>77	5%	i
COc1c(F)c(F)c(C(=O)Nc2ccc(NC(=O)c3ccco3)cc2)c(F)c1F	-2%	-1%	0%	1.5*	-7%	>57
COc1ccc2[nH]c(=O)c(C(c3nnnn3CC3CCCO3)N3CCc4ccccc4C3)cc2c1 (stereo not given)	1%	x	-1%	14*	-6%	>57
COCCNc1ncnc2c1cnn2-c1ccc(Cl)cc1	10%[20.6 µM]	x	10µM*	x	x	10*
N#Cc1nc(-c2ccc(Cl)cc2)oc1N1CCCCC1	0%[20.6 µM]	x	2%[25.5 µM]	x	x	5.1*
Cc1ccc(S(=O)(=O)Nc2cc(C(=O)NCCN3CCCC3)ccc2N2CCCCC2)cc1	3%	-1%	2%	10*	4%	u
CCN(C(=O)Cc1cccs1)c1nnc(-c2cc(OC)c(OC)c(OC)c2)s1	0%	x	-2%	>77	8%	>57
CCCC(=O)Nc1cnc(NC(=O)c2cccc(F)c2)cc1C	1%	-1%	25µM*	>77	2%	x
COc1ccc(OCC(O)Cn2c(=N)n(Cc3ccccc3)c3ccccc32)cc1 (stereo not given)	1%	-3%[57.5 µM]	-1%	14*	-5%	>57
Cc1cc(S(=O)(=O)N(Cc2ccccc2)Cc2ccc(N(C)C)cc2)ccc1-n1cnnn1	4%	x	-1%	8.5*	-4%	>57
O=C(CN1C(=O)c2cccc3cccc1c23)Nc1cccnc1	0%	0%	1%	>77	5%	10*
Nc1nc(-c2ccc3c(c2)OCCO3)cs1	1%	-2%	25µM*	u	5%	i
COc1cc(-c2nn3c(-c4cccnc4)nnc3s2)cc(OC)c1OC	4%[20.6 µM]	x	2%[25.5 µM]	x	x	>26
O=C(CCNc1ccccc1)c1ccc2c(c1)OCO2	0%	2%[57.5 µM]	16µM*	>77	1%	x
CC(=O)N1CCc2cc(S(=O)(=O)NCCC(=O)Nc3cc(C)cc(C)c3)ccc21	1%	0%	2%	>77	11%	>57
COc1ccccc1Nc1nc(N)nc(CN2CCOCC2)n1	5%	0%	4%	x	-3%	x
CN(C)c1ncc2nc(-c3ccc(Cl)cc3)c(=O)n(C[C@H]3CCCO3)c2n1	0%[9.22 µM]	1%	1%[11.4 µM]	x	2%	x
COCOc1cc(OC)ccc1C(=O)/C=C\c1ccc2c(c1)OCO2	x	3%[9.22 µM]	-1%[11.4 µM]	x	x	x
SMILES	GFP derepression	HBB splicing	Luciferase inh	GBA mod	Ub-GFP proteasome	Bst PK mod
C#CCCCO/N=C1/C[C@@H](O)[C@@H](O)[C@@H]2[C@@H]3C(=O)N(C4CCCCC4)C(=O)[C@H]3CC[C@@H]12	x	3%[9.22 µM]	-2%[11.4 µM]	x	x	x
Cc1cccc(Nc2nnc(SCc3cn4ccsc4n3)s2)c1	-1%	-1%	32µM*	>77	1%	>57
CC(C)CN(C)c1nc(N)c(C(=O)N=C(N)N)nc1Cl	-3%	0%	-5%	x	-10%	x
N#Cc1cccc(NC(=O)Nc2cccs2)c1	2%	1%	-21%	>77	-6%	x
CCn1c(=N)n(CCOc2ccc(OC)cc2)c2ccccc21	2%	-1%[57.5 µM]	3%	6.9*	-1%	>57
Cc1ccc(-n2cc3c(=O)n(C)c(=O)n(C)c3c2)cc1C	2%	1%[57.5 µM]	-16%	>77	3%	10*
O=C1c2ccccc2C(=O)N1Cc1nn2c(-c3ccc(Cl)cc3)nnc2s1	6%	2%[57.5 µM]	0%	7.8*	-2%	>57
CC(=O)NC(Cc1ccc(F)cc1)C(=O)NC1CCN(c2nnnn2-c2ccccc2)CC1 (stereo not given)	0%	-10%	2%	5.8*	6%	>57
CN(C)c1oc(-c2ccc(OCc3ccccc3)cc2)nc1C#N	6%	10%[0.369 µM]	2%	i	5%	2.8*
Brc1ccc2[nH]c3nc(SCCN4CCOCC4)nnc3c2c1	0%	-1%	-2%	9.6*	6%	>57
COc1cc2nc(=S)n3[nH]c(CCn4nc(C)cc4C)nc3c2cc1OC	10µM*	-1%	-1%	>77	-9%	>57
CCCOc1ccc(-c2nc(C#N)c(N3CCN(C)CC3)o2)cc1	2%	4%[0.369 µM]	-3%	x	2%	7.3*
CCCCNc1nc(C)nc2c1nc(-c1ccccc1)n2CC(C)(C)CN(C)C	x	0%	x	x	3%	x
Cc1ccccc1NC(=O)c1ccccc1O	-2%	-1%	-5%	u	6%	>57
Cc1ccc(-n2ncc3c(NCCCOC(C)C)ncnc32)c(C)c1	-4%[20.6 µM]	x	-2%[25.5 µM]	x	x	>11
CCn1c(=O)c(=O)[nH]c2cc(C(=O)Nc3ccc(S(=O)(=O)N4CCCC4)cc3)ccc21	1%	-1%	0%	5.1*	-2%	>57
COCc1cc(=O)n2c(-c3ccccc3OC)n[nH]c2n1	-2%	3%	-7%	>77	-2%	>57
COC(=O)[C@@]1(Cc2ccc(OC)cc2)[C@H]2c3cc(C(=O)N(C)C)n(CCF)c3C[C@H]2CN1C(=O)c1ccccc1	x	0%	x	x	x	x
c1csc(CNc2ncncc2-c2ccoc2)c1	-3%[9.22 µM]	0%	-1%[2.29 µM]	x	0%	x
CCOc1cc(C(=O)Nc2cc(C)on2)cc(OCC)c1OCC	3%	-1%	-1%	>77	4%	>57
O=C(NC1CC1)c1cccc(Nc2ccc(-c3ccc4c(c3)OCCO4)nn2)c1	0%	x	2µM*	>77	3%	1.5*
